Values without a mark were called inactive. Inconclusive results are not listed. Where a call stands in place of a potency, no number is given. The source made the active and inactive calls. Unless noted, the call rests on the fitted dose curve; in most records, active means well fitted curve in the direction sought with a large enough effect in the repeat runs; inconclusive means weak or mixed curves; inactive means no such curve, though single readings can be large; an effect the other way counts as inactive or inconclusive.
Legend:
[1] = Human pregnane X receptor (PXR) small molecule agonists, qHTS cell viability counter screen (AID 1346977); further: nearly all actives have a fitted effect of over 50% in size
Method in brief: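 Measures live-cell protease fluorescence (CellTiter-Fluor) in PXR-Luc HepG2 cells treated 24hr with compounds at 37C. Cells had 5hr to attach before pin transfer of DMSO solutions.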

[2] = Caspase-3/7 induction in HepG2 cells by small molecules, qHTS assay (AID 1346978); further: nearly all actives have a fitted effect of over 15% in size
Method in brief: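 Caspase-3/7 induction was measured by Caspase-Glo 3/7 luminescence (30 min, room temperature) after a 17 hr compound exposure of wild-type HepG2 cells seeded at 2,000 per well and pre-incubated 5 hr.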

[3] = Caspase-3/7 induction in CHO-K1 cells by small molecules, qHTS assay (AID 1346980); further: nearly all actives have a fitted effect of over 15% in size
Method in brief: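 Luminescent Caspase-Glo 3/7 read (30min, room temperature) quantified apoptosis induction. Cells were wild-type CHO-K1, treated with compound for 17hr at 37 C and 5% CO2.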

[4] = Caspase-3/7 induction in HepG2 cells by small molecules, qHTS cell viability counter screen (AID 1346981); further: series mostly up to about 92 µM; nearly all actives have a fitted effect of over 30% in size
Method in brief: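 Cell viability is measured as a cytotoxicity counter screen alongside the Caspase-Glo 3/7 readout in identical wells. Wild-type HepG2 cells are treated with test compounds for 16 hr at 37 C before CellTiter-Fluor addition and a 1-hr incubation.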

[5] = molecular target: Acetylcholinesterase (Homo sapiens) (UniProt P22303); assay: Acetylcholinesterase (AChE) small molecule antagonists: colormetric cell-based qHTS assay (AID 1347395; calls by dose curve; further: nearly all actives have a fitted effect of over 30% in size; further: potency means the concentration at half of the fitted maximal effect)
Method in brief: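 Endogenous AChE of human neuroblastoma SH-SY5Y cells was measured with an Ellman-type DTNB/acetylthiocholine mix. Compound pretreatment lasted 30 min at 37 C; substrate reaction ran 90 min at 37 C.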

[6] = molecular target: Acetylcholinesterase (Homo sapiens) (UniProt P22303); assay: Acetylcholinesterase (AChE) small molecule antagonists: enzyme-based qHTS assay (AID 1347397; calls by dose curve; further: nearly all actives have a fitted effect of over 55% in size; further: potency means the concentration at half of the fitted maximal effect); conditions: Potency: AChE enzyme activity inhibition
Method in brief: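 Colorimetric DTNB readout of acetylthiocholine hydrolysis, 10 min at room temperature, after 30 min room-temperature exposure of 50 mU/mL recombinant human enzyme to compound; DMSO vehicle control.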

[7] = molecular target: Acetylcholinesterase (Homo sapiens) (UniProt P22303); assay: Acetylcholinesterase (AChE) small molecule antagonists: fluorescence cell-based qHTS assay (AID 1347398; calls by dose curve; further: nearly all actives have a fitted effect of over 50% in size; further: potency means the concentration at half of the fitted maximal effect); conditions: Potency: AChE activity
Method in brief: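 Cellular AChE activity read as thiocholine from acetylthiocholine hydrolysis, detected by Thiolite Green fluorescence at 490/520 nm after 40 min at room temperature. Compounds were pre-incubated 30 min at 37 C on adherent SH-SY5Y cells.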

[8] = molecular target: Acetylcholinesterase (Homo sapiens) (UniProt P22303); assay: Acetylcholinesterase (AChE) small molecule antagonists: enzyme-based qHTS assay with human liver microsomes (AID 1347399; calls by dose curve; further: nearly all actives have a fitted effect of over 60% in size; further: potency means the concentration at half of the fitted maximal effect); conditions: Potency: qHTS inhibition
Method in brief: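 Recombinant human AChE (50 mU/mL in the enzyme mix) and human liver microsomes (0.25 mg/mL final) were preincubated with compound and NADPH (0.25 mg/mL final) for 30 min at 37 C. Acetylthiocholine/DTNB was then added; thiocholine was read colorimetrically after 10 min at room temperature.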

[9] = molecular target: Cytochrome P450 2D6 (Homo sapiens) (UniProt P10635); assay: Cytochrome P450 Family 2 Subfamily D Member 6 (CYP2D6) small molecule antagonists: luciferase reporter qHTS assay (AID 1671196); further: nearly all actives have a fitted effect of over 50% in size; further: potency means the concentration at half of the fitted maximal effect
Method in brief: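 Enzyme and proluciferin substrate were first combined with test chemical for 10 min at room temperature. Adding NADPH regeneration solution started a 1 h reaction, stopped with luciferin detection reagent and read by luminescence 20 min later.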

[10] = molecular target: Cytochrome P450 2C19 (Homo sapiens) (UniProt P33261); assay: Cytochrome P450 Family 2 Subfamily C Member 19 (CYP2C19) small molecule antagonists: luciferase reporter qHTS assay (AID 1671197); further: nearly all actives have a fitted effect of over 65% in size; further: potency means the concentration at half of the fitted maximal effect
Method in brief: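 Quantitative high-throughput screen of the Tox21 library using CYP2C19 with proluciferin substrate. Reaction: NADPH regeneration, 37C, 1 h, after 10 min compound preincubation at room temperature. Readout: luminescence.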

[11] = molecular target: Cytochrome P450 1A2 (Homo sapiens) (UniProt P05177); assay: Cytochrome P450 Family 1 Subfamily A Member 2 (CYP1A2) small molecule antagonists: luciferase reporter qHTS assay (AID 1671199); further: nearly all actives have a fitted effect of over 50% in size; further: potency means the concentration at half of the fitted maximal effect
Method in brief: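 Compounds were incubated with CYP1A2 and a luminogenic proluciferin substrate for 10 min at room temperature before the reaction was started with NADPH regeneration solution. After 1 h, detection reagent was added and light output, proportional to CYP activity, was recorded.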

[12] = molecular target: Voltage-gated inwardly rectifying potassium channel KCNH2 (Homo sapiens) (UniProt Q12809); assay: Human Ether-a-go-go-Related Gene (hERG) channel small molecule antagonists: fluorescence cell-based qHTS assay (AID 1671200)
Method in brief: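 Quantitative HTS in hERG-U2OS cells: thallium entry through the channel reports activity, read as continuous 480/540 nm fluorescence over 2 min after stimulus addition.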

[13] = molecular target: Cytochrome P450 3A4 (Homo sapiens) (UniProt P08684); assay: Cytochrome P450 Family 3 Subfamily A Member 4 (CYP3A4) small molecule antagonists: luciferase reporter qHTS assay (AID 1671201); further: nearly all actives have a fitted effect of over 50% in size; further: potency means the concentration at half of the fitted maximal effect
Method in brief: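 Inhibition of CYP3A4 is measured as loss of light: the enzyme converts a proluciferin substrate to luciferin, detected luminescently. Reaction ran 1 h at room temperature with NADPH regeneration after a 10 min compound preincubation.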

[14] = molecular target: Nuclear receptor subfamily 1 group I member 2 (Homo sapiens) (UniProt O75469); assay: Human pregnane X receptor (PXR) small molecule agonists, qHTS assay (AID 1346982); further: nearly all actives have a fitted effect of over 35% in size; further: potency means the concentration at half of the fitted maximal effect
Method in brief: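 Cells: HepG2 stably carrying PXR-Luc. Medium held 5% charcoal-stripped FBS. Compounds in DMSO added after 5 hr plating, incubated 24 hr, then luminescence quantified with ONE-Glo.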

[15] = molecular target: Cytochrome P450 2C9 (Homo sapiens) (UniProt P11712); assay: Cytochrome P450 Family 2 Subfamily C Member 9 (CYP2C9) small molecule antagonists: luciferase reporter qHTS assay (AID 1671198); further: nearly all actives have a fitted effect of over 50% in size; further: potency means the concentration at half of the fitted maximal effect
Method in brief: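 Enzyme-substrate mix preincubated with compound 10 min at room temperature; reaction started with NADPH regeneration solution, 1 h 37C. Luminescent luciferin product read after 20 min detection reagent.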

[16] = Caspase-3/7 induction in CHO-K1 cells by small molecules, qHTS cell viability counter screen (AID 1346979); further: nearly all actives have a fitted effect of over 35% in size
Method in brief: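 In the same wells as the caspase read, viability of compound-treated wild-type CHO-K1 cells was assessed using CellTiter-Fluor, added after 16hr at 37C and measured by fluorescence following 1hr further incubation.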

[17] = molecular target: Nuclear receptor subfamily 1 group I member 2 (Rattus norvegicus) (UniProt Q9R1A7); assay: Rat pregnane X receptor (rPXR) activation by small molecules, qHTS assay (AID 1346983); conditions: rPXR luciferase reporter cells, One-Glo luminescence, 24 h; max activation: stronger effect = higher value; further: nearly all actives have a fitted effect of over 20% in size; further: potency means the concentration at half of the fitted maximal effect
Method in brief: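 Luminescent readout (One-Glo luciferase, 30 min room temperature) followed 24 hr compound treatment at 37 C of rPXR cells plated 2,000 per well and preincubated 5hr; qHTS format with compounds delivered in DMSO.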

[18] = molecular target: Nuclear receptor subfamily 1 group I member 2 (Homo sapiens) (UniProt O75469); assay: CYP3A4 induction through human pregnane X receptor (PXR) by small molecules, qHTS assay (AID 1346984); further: nearly all actives have a fitted effect of over 40% in size
Method in brief: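 Quantitative HTS in DPX-2 cells, i.e. HepG2 transfected with PXR response element and CYP3A4-promoter luciferase. Compounds in DMSO incubated 24hr at 37C; then P450-Glo CYP3A4 substrate, 3uM final, 3hr; One-Glo luminescence.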

[19] = molecular target: Nuclear receptor subfamily 1 group I member 2 (Homo sapiens) (UniProt O75469); assay: Human pregnane X receptor (PXR) activation by small molecules, qHTS assay (AID 1346985); further: nearly all actives have a fitted effect of over 40% in size; further: potency means the concentration at half of the fitted maximal effect
Method in brief: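 DPX-2 cells (HepG2 co-transfected with a PXR response element and a CYP3A4-promoter luciferase construct) were seeded at 2,000 per well, rested 5 hr at 37C, then exposed to DMSO-dissolved compounds for 24 hr. Activation was read as luciferase luminescence.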

Sequence of Cytochrome P450 2C9 (Homo sapiens) (P11712 whole entry, looked up): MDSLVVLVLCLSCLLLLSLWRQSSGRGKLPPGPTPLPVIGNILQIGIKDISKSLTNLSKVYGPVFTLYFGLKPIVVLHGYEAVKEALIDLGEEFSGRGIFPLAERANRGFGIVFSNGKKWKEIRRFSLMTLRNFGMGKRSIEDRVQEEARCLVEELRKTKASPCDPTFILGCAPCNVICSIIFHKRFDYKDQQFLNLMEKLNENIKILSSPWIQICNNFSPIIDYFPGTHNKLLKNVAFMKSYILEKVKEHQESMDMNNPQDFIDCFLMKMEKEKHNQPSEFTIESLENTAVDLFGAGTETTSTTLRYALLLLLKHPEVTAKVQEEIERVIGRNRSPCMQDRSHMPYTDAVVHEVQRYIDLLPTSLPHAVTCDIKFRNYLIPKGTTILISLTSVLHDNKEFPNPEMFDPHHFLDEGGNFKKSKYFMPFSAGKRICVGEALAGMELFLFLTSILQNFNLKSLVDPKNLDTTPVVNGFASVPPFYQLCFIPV
Sequence of Cytochrome P450 2D6 (Homo sapiens) (P10635 whole entry, looked up): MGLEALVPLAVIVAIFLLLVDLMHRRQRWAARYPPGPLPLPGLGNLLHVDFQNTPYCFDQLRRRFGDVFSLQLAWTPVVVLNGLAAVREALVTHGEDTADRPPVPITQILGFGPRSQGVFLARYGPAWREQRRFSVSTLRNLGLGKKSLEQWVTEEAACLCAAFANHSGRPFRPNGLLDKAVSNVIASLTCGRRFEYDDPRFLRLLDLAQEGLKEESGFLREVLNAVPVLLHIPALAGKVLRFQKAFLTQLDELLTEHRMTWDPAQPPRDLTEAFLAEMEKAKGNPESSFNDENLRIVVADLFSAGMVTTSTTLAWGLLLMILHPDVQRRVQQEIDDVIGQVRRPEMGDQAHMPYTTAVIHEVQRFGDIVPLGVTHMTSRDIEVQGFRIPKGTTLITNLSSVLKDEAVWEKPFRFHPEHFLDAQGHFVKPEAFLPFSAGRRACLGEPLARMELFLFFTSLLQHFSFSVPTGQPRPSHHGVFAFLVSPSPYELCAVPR
Sequence of Nuclear receptor subfamily 1 group I member 2 (Homo sapiens) (O75469 whole entry, looked up): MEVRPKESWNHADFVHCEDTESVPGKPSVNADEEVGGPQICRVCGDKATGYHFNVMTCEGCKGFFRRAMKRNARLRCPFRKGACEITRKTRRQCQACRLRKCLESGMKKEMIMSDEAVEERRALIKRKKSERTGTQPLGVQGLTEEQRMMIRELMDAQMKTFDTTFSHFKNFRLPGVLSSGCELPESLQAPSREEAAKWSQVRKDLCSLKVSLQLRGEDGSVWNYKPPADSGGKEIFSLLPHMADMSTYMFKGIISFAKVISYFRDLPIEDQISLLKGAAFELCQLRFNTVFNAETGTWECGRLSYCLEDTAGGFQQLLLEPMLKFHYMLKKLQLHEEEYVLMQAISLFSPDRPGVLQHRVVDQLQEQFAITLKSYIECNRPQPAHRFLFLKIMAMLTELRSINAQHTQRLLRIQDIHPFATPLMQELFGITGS
Sequence of Voltage-gated inwardly rectifying potassium channel KCNH2 (Homo sapiens) (Q12809 whole entry, looked up): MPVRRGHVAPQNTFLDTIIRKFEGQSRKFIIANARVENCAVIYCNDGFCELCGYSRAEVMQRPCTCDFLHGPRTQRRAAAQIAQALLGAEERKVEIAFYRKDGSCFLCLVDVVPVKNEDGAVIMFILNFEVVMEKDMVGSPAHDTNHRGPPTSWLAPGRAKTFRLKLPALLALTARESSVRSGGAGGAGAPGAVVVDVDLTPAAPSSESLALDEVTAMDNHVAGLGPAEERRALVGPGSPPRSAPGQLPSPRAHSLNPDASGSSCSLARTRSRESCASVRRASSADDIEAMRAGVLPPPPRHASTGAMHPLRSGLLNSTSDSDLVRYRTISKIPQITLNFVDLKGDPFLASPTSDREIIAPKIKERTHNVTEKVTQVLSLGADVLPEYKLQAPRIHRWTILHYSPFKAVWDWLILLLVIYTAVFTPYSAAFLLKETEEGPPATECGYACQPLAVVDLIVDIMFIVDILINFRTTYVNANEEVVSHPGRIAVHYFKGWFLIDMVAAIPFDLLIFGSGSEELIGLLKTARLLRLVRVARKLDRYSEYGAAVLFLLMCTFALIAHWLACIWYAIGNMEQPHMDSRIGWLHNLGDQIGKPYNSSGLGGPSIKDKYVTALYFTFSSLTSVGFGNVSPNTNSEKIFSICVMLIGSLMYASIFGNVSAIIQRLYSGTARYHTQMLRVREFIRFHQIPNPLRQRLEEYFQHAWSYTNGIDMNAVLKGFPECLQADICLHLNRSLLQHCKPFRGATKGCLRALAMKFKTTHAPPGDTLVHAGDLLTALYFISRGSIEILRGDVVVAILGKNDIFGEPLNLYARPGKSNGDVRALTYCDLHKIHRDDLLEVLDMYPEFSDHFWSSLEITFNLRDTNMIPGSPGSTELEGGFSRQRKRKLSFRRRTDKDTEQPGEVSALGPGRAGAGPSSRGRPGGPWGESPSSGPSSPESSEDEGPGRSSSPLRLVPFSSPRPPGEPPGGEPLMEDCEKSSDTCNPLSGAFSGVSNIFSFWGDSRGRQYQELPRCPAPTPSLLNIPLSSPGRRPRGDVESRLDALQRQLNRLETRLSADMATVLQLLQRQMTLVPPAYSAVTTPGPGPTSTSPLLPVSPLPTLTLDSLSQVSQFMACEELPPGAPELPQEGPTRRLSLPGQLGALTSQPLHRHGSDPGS
Sequence of Cytochrome P450 3A4 (Homo sapiens) (P08684 whole entry, looked up): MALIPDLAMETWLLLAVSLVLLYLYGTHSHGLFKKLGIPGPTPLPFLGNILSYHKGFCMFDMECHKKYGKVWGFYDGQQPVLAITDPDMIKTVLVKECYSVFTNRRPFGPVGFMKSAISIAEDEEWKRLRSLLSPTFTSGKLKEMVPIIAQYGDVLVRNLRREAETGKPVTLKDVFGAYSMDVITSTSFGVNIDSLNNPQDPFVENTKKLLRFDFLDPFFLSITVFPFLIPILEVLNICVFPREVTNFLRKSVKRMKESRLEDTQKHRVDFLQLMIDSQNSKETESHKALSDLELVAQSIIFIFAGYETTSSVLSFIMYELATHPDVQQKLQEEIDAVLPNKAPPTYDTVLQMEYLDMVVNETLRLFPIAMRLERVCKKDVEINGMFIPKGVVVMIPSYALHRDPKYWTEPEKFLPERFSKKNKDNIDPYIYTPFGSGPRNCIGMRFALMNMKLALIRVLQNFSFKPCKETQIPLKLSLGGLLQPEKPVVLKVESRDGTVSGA
Sequence of Cytochrome P450 2C19 (Homo sapiens) (P33261 whole entry, looked up): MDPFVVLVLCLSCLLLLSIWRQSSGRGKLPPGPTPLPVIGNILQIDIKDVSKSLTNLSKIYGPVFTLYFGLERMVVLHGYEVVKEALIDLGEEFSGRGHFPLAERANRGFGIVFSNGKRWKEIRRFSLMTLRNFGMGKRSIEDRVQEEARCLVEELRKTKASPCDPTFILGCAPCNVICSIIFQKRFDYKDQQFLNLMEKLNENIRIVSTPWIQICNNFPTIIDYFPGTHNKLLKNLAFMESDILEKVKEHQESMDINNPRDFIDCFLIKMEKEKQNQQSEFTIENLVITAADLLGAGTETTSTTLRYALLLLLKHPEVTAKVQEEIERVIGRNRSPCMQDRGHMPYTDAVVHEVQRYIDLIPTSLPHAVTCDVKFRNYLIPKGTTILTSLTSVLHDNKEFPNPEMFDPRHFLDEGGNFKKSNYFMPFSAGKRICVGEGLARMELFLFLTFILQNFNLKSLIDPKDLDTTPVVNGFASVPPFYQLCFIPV
Sequence of Cytochrome P450 1A2 (Homo sapiens) (P05177 whole entry, looked up): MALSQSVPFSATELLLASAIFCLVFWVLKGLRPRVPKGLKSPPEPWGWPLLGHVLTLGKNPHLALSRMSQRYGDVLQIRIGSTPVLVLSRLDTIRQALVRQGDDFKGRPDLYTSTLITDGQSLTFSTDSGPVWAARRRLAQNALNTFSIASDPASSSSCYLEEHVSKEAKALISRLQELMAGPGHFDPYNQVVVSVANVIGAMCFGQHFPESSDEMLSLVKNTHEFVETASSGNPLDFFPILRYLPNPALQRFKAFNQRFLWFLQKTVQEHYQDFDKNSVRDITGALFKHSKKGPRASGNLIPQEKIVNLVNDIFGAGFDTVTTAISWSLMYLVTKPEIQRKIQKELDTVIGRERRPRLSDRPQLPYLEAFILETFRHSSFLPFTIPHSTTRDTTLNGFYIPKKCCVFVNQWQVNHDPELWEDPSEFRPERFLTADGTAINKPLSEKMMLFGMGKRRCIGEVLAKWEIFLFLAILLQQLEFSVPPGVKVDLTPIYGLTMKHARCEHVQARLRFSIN
Sequence of Acetylcholinesterase (Homo sapiens) (P22303 whole entry, looked up): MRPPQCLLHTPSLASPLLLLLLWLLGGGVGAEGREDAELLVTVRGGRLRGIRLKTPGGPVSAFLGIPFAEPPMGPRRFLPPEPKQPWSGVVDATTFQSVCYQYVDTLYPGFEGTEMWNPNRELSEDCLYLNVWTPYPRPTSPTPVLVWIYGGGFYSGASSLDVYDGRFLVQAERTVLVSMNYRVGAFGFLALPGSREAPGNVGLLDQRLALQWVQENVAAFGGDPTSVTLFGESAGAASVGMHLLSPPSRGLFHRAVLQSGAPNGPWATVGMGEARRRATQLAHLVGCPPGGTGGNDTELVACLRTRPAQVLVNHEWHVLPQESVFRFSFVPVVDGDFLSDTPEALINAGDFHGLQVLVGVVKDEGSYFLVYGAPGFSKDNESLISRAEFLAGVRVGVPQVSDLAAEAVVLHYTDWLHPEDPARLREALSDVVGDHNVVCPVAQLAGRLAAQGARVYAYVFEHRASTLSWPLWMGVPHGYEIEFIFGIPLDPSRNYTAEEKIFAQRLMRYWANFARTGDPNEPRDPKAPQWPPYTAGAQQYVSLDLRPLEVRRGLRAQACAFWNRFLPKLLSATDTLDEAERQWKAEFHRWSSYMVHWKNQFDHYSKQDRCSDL

SMILES	Potency [1]	Potency [2]	Potency [3]	Potency [4]	Potency [5]	Potency [6]	Potency [7]	Potency [8]	Potency [9]	Potency [10]	Potency [11]	Potency [12]	Potency [13]	Potency [14]	Potency [15]	Potency [16]	max activation [17] [%]	Potency [18]	Potency [19]	Potency [17]
C=CC(=O)NCNC(=O)C=C	inactive	inactive	inactive	inactive	inactive	inactive	inactive	inactive	3.56 µM (active)	inactive	46.5 µM (active)	inactive	inactive	–	–	–	–	–	–	–
C=CC(=O)OCC(C)O (centres undefined)	inactive	inactive	inactive	inactive	inactive	inactive	inactive	inactive	inactive	inactive	–	inactive	inactive	inactive	inactive	–	–	–	–	–
O=C(O)COc1ccc(Cl)cc1	inactive	inactive	inactive	inactive	inactive	–	inactive	inactive	inactive	inactive	–	inactive	inactive	inactive	inactive	–	–	–	–	–
Clc1cccc(SC2CCNCC2)n1	inactive	inactive	–	inactive	inactive	–	inactive	inactive	–	–	–	inactive	–	–	–	inactive	–	–	–	–
CC[C@H]1C[C@H]2[C@@H]3CCC4=CC(=O)CC[C@@H]4[C@H]3CC[C@]2(C)[C@H]1O	inactive	inactive	–	inactive	inactive	–	–	inactive	inactive	–	inactive	inactive	inactive	–	–	inactive	–	–	–	–
CC1C(=O)C[C@]2(C(C)C)C[C@H]12 (some centres undefined)	inactive	inactive	inactive	inactive	–	inactive	inactive	inactive	34.5 µM (active)	34.5 µM (active)	–	inactive	inactive	–	–	–	–	–	–	–
CNP(=O)(OC)Oc1ccc(C(C)(C)C)cc1Cl (centres undefined)	inactive	inactive	–	inactive	71 µM (active)	79.6 µM (active)	31.7 µM (active)	inactive	71 µM (active)	8.94 µM (active)	35.6 µM (active)	inactive	inactive	17.2 µM (active)	35.6 µM (active)	–	–	–	–	–
c1cc2ccc3cccc4ccc(c1)c2c34	inactive	inactive	inactive	–	inactive	–	inactive	inactive	–	16.7 µM (active)	0.564 µM (active)	inactive	–	–	74.4 µM (active)	–	–	–	–	–
COCC(C)N(C(=O)CCl)c1c(C)csc1C (centres undefined)	inactive	inactive	inactive	inactive	–	inactive	inactive	inactive	inactive	6.33 µM (active)	–	inactive	inactive	inactive	7.96 µM (active)	–	-3.61	inactive	inactive	–
O=C(C(Cl)(Cl)Cl)C(Cl)(Cl)Cl	inactive	inactive	inactive	inactive	inactive	–	–	inactive	36.3 µM (active)	inactive	–	inactive	inactive	inactive	inactive	–	–	–	–	–
COc1nn(CSP(=S)(OC)OC)c(=O)s1	inactive	inactive	inactive	–	69.6 µM (active)	inactive	inactive	inactive	31.7 µM (active)	0.633 µM (active)	7.96 µM (active)	inactive	–	54.5 µM (active)	5.48 µM (active)	–	–	–	–	–
O=C1CN=C(c2ccccc2)c2cc(Cl)ccc2N1CC1CC1	inactive	inactive	inactive	inactive	–	–	29.7 µM (active)	inactive	–	6.64 µM (active)	–	–	–	25.5 µM (active)	26.4 µM (active)	–	–	–	2 µM (active)	11.2 µM (active)
COC1=CC(=O)O[C@@H](CCc2ccccc2)C1	inactive	inactive	–	inactive	inactive	inactive	inactive	inactive	inactive	5.87 µM (active)	–	inactive	inactive	63.6 µM (active)	33 µM (active)	–	–	–	–	–
COP(=S)(Oc1cc(Cl)c(Br)cc1Cl)c1ccccc1 (centres undefined)	inactive	inactive	inactive	inactive	–	–	–	8.94 µM (active)	–	0.224 µM (active)	15.9 µM (active)	inactive	7.1 µM (active)	24.3 µM (active)	0.796 µM (active)	–	–	–	–	–

— PubChem BioAssay (Tox21)
